# The supplement of paper PMC8728848
# Shown is part of a subset that was picked to be rich in the strongest signals.
# How the values were obtained:
# Assay in all cases: glycan array binding signal (z-score within array); higher = stronger binding
# Details in all cases: glycan notation: IUPAC condensed, linker removed
# [1] = biological target: Fuc(a1-2)Gal(b1-3)[Fuc(a1-4)]GlcNAc(b1-3)[Fuc(a1-3)[Gal(b1-4)]GlcNAc(b1-6)]Gal(b1-4)Glc
# How it was run: (§1)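 The binding signal is a Z-score computed within each array and averaged over linkers. Arrays of the same protein sequence at different concentrations or buffers were also averaged together. Data originate from 3228 arrays in the Consortium for Functional Glycomics database, kept only where the protein sequence was available.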
# [2] = biological target: Fuc(a1-2)[Gal(a1-3)]Gal(b1-3)GalNAc(b1-3)Gal(a1-4)Gal(b1-4)Glc
# How it was run: as §1
# [3] = biological target: Fuc(a1-2)[Gal(a1-3)]Gal(b1-4)GlcNAc(b1-3)GalNAc
# How it was run: as §1
# [4] = biological target: Fuc(a1-2)[GalNAc(a1-3)]Gal(b1-3)GlcNAc(b1-3)GalNAc
# How it was run: as §1
# [5] = biological target: Fuc(a1-3)[Gal(b1-4)]GlcNAc
# How it was run: as §1
# [6] = biological target: Fuc(a1-3)[Gal3S(b1-4)]Glc
# How it was run: as §1
# Gal(a1-3)GalNAc = biological target: Gal(a1-3)GalNAc
# How it was run: as §1
# Gal(a1-4)GlcNAc = biological target: Gal(a1-4)GlcNAc
# How it was run: as §1
# [7] = biological target: Gal(b1-3)GlcNAc(b1-3)GalNAc
# How it was run: as §1
# [8] = biological target: Gal(b1-3)GlcNAc(b1-6)[Gal(b1-3)]GalNAc
# How it was run: as §1
# [9] = biological target: Gal(b1-3)[Fuc(a1-4)]GlcNAc(b1-2)Man
# How it was run: as §1
# [10] = biological target: Gal(b1-3)[Fuc(a1-4)]GlcNAc(b1-6)GalNAc
# How it was run: as §1
# [11] = biological target: Gal(b1-4)GlcNAc(a1-6)Gal(b1-4)GlcNAc
# How it was run: as §1
# [12] = biological target: Gal(b1-4)GlcNAc(b1-2)Man(a1-3)[Gal(b1-4)GlcNAc(b1-2)Man(a1-6)]Man(b1-4)GlcNAc(b1-4)GlcNAc
# How it was run: as §1
# [13] = biological target: Gal(b1-4)GlcNAc(b1-2)[Gal(b1-4)GlcNAc(b1-4)]Man(a1-3)[GlcNAc(b1-4)][Gal(b1-4)GlcNAc(b1-2)[Gal(b1-4)GlcNAc(b1-6)]Man(a1-6)]Man(b1-4)GlcNAc(b1-4)GlcNAc
# How it was run: as §1
# [14] = biological target: Gal(b1-4)GlcNAc(b1-6)[Gal(b1-3)]GalNAc
# How it was run: as §1
# [15] = biological target: Gal3S(b1-4)[Fuc(a1-3)]GlcNAc
# How it was run: as §1
# Gal4S(b1-4)GlcNAc = biological target: Gal4S(b1-4)GlcNAc
# How it was run: as §1
# Gal6S(b1-3)GlcNAc6S = biological target: Gal6S(b1-3)GlcNAc6S
# How it was run: as §1
# [16] = biological target: GlcNAc(a1-4)Gal(b1-4)GalNAc
# How it was run: as §1
# [17] = biological target: GlcNAc(b1-3)Gal(b1-4)GlcNAc(b1-3)Gal(b1-4)GlcNAc(b1-3)Gal(b1-4)GlcNAc(b1-2)Man(a1-3)[GlcNAc(b1-3)Gal(b1-4)GlcNAc(b1-3)Gal(b1-4)GlcNAc(b1-3)Gal(b1-4)GlcNAc(b1-2)Man(a1-6)]Man(b1-4)GlcNAc(b1-4)GlcNAc
# How it was run: as §1
# [18] = biological target: GlcNAc(b1-3)Gal(b1-4)GlcNAc(b1-3)Gal(b1-4)GlcNAc(b1-3)Gal(b1-4)GlcNAc(b1-3)Gal(b1-4)GlcNAc(b1-2)[GlcNAc(b1-3)Gal(b1-4)GlcNAc(b1-3)Gal(b1-4)GlcNAc(b1-3)Gal(b1-4)GlcNAc(b1-3)Gal(b1-4)GlcNAc(b1-6)]Man(a1-6)[GlcNAc(b1-3)Gal(b1-4)GlcNAc(b1-3)Gal(b1-4)GlcNAc(b1-3)Gal(b1-4)GlcNAc(b1-3)Gal(b1-4)GlcNAc(b1-2)Man(a1-3)]Man(b1-4)GlcNAc(b1-4)[Fuc(a1-6)]GlcNAc
# How it was run: as §1
# [19] = biological target: Man(a1-2)Man(a1-2)Man(a1-3)Man
# How it was run: as §1
# [20] = biological target: Man(a1-2)Man(a1-2)Man(a1-6)[Man(a1-3)]Man
# How it was run: as §1
# Man(a1-2)Man(a1-3)Man = biological target: Man(a1-2)Man(a1-3)Man
# How it was run: as §1
# [21] = biological target: Man(a1-2)Man(a1-3)[Man(a1-2)Man(a1-6)]Man(a1-6)[Man(a1-2)Man(a1-2)Man(a1-3)]Man
# How it was run: as §1
# [22] = biological target: Man(a1-2)Man(a1-3)[Man(a1-2)Man(a1-6)]Man(a1-6)[Man(a1-2)Man(a1-2)Man(a1-3)]Man(b1-4)GlcNAc(b1-4)GlcNAc
# How it was run: as §1
# [23] = biological target: Man(a1-2)Man(a1-3)[Man(a1-6)]Man(a1-6)[Man(a1-2)Man(a1-3)]Man(b1-4)GlcNAc(b1-4)GlcNAc
# How it was run: as §1
# [24] = biological target: Man(a1-2)Man(a1-6)[Man(a1-3)]Man(a1-6)[Man(a1-2)Man(a1-2)Man(a1-3)]Man
# How it was run: as §1
# [25] = biological target: Man(a1-2)Man(a1-6)[Man(a1-3)]Man(a1-6)[Man(a1-2)Man(a1-2)Man(a1-3)]Man(b1-4)GlcNAc(b1-4)GlcNAc
# How it was run: as §1
# [26] = biological target: Man(a1-3)[Man(a1-6)]Man(a1-6)[Man(a1-2)Man(a1-3)]Man(b1-4)GlcNAc(b1-4)GlcNAc
# How it was run: as §1
# [27] = biological target: Man(a1-3)[Man(a1-6)]Man(a1-6)[Man(a1-3)]Man(b1-4)GlcNAc(b1-4)GlcNAc
# How it was run: as §1
# [28] = biological target: Man(a1-3)[Man(a1-6)]Man(b1-4)GlcNAc(b1-4)GlcNAc
# How it was run: as §1
# Man(a1-6)Man = biological target: Man(a1-6)Man
# How it was run: as §1
# [29] = biological target: Neu5Ac(a2-3)Gal(b1-4)GlcNAc(b1-2)Man(a1-3)[GlcNAc(b1-4)][Neu5Ac(a2-3)Gal(b1-4)GlcNAc(b1-2)Man(a1-6)]Man(b1-4)GlcNAc(b1-4)GlcNAc
# How it was run: as §1
# [30] = biological target: Neu5Ac(a2-3)Gal(b1-4)GlcNAc(b1-3)Gal(b1-4)[Fuc(a1-3)]GlcNAc
# How it was run: as §1
# [31] = biological target: Neu5Ac(a2-3)Gal(b1-4)GlcNAc(b1-6)[Neu5Ac(a2-3)Gal(b1-3)]GalNAc
# How it was run: as §1
# [32] = biological target: Neu5Ac(a2-3)[GalNAc(b1-4)]Gal(b1-4)Glc
# How it was run: as §1
# [33] = biological target: Neu5Ac(a2-6)Gal(b1-4)GlcNAc(b1-2)Man(a1-3)[Gal(b1-4)GlcNAc(b1-2)Man(a1-6)]Man(b1-4)GlcNAc(b1-4)GlcNAc
# How it was run: as §1
# [34] = biological target: Neu5Ac(a2-6)Gal(b1-4)GlcNAc(b1-2)Man(a1-3)[GlcNAc(b1-2)Man(a1-6)]Man(b1-4)GlcNAc(b1-4)GlcNAc
# How it was run: as §1
# [35] = biological target: Neu5Ac(a2-6)Gal(b1-4)GlcNAc(b1-3)Gal(b1-3)GlcNAc
# How it was run: as §1
# Neu5Ac(a2-6)GalNAc = biological target: Neu5Ac(a2-6)GalNAc
# How it was run: as §1
# [36] = biological target: Neu5Ac(a2-6)GlcNAc(b1-4)GlcNAc(b1-4)GlcNAc
# How it was run: as §1
binder,measurement,setting,value
Banana lectin (Musa acuminata) (protein) MNGAIKVGAWGGNGGSAFDMGPAYRIISVKIFSGDVVDAVDVTFTYYGKTETRHFGGSGGTPHEIVLQEGEYLVGMKGEFGNYHGVVVVGKLGFSTNKKSYGPFGNTGGTPFSLPIAAGKISGFFGRGGDFIDAIGVYLEP,glycan array binding signal (z-score),[1],-0.195
same,glycan array binding signal (z-score),[2],-0.195
same,glycan array binding signal (z-score),[3],-0.195
same,glycan array binding signal (z-score),[4],-0.188
same,glycan array binding signal (z-score),[5],-0.193
same,glycan array binding signal (z-score),[6],-0.192
same,glycan array binding signal (z-score),Gal(a1-3)GalNAc,-0.194
same,glycan array binding signal (z-score),Gal(a1-4)GlcNAc,-0.194
same,glycan array binding signal (z-score),[7],-0.195
same,glycan array binding signal (z-score),[8],-0.173
same,glycan array binding signal (z-score),[9],-0.19
same,glycan array binding signal (z-score),[10],-0.19
same,glycan array binding signal (z-score),[11],-0.196
same,glycan array binding signal (z-score),[12],-0.161
same,glycan array binding signal (z-score),[13],-0.197
same,glycan array binding signal (z-score),[14],-0.193
same,glycan array binding signal (z-score),[15],-0.19
same,glycan array binding signal (z-score),Gal4S(b1-4)GlcNAc,-0.195
same,glycan array binding signal (z-score),Gal6S(b1-3)GlcNAc6S,-0.195
same,glycan array binding signal (z-score),[16],-0.174
same,glycan array binding signal (z-score),[17],-0.179
same,glycan array binding signal (z-score),[18],-0.139
same,glycan array binding signal (z-score),[19],3.39
same,glycan array binding signal (z-score),[20],8.43
same,glycan array binding signal (z-score),Man(a1-2)Man(a1-3)Man,5.44
same,glycan array binding signal (z-score),[21],7.92
same,glycan array binding signal (z-score),[22],3.85
same,glycan array binding signal (z-score),[23],6.18
same,glycan array binding signal (z-score),[24],6.72
same,glycan array binding signal (z-score),[25],7.63
same,glycan array binding signal (z-score),[26],5.95
same,glycan array binding signal (z-score),[27],3.55
same,glycan array binding signal (z-score),[28],7.64
same,glycan array binding signal (z-score),Man(a1-6)Man,-0.076
same,glycan array binding signal (z-score),[29],-0.191
same,glycan array binding signal (z-score),[30],-0.195
same,glycan array binding signal (z-score),[31],-0.194
same,glycan array binding signal (z-score),[32],-0.193
same,glycan array binding signal (z-score),[33],-0.142
same,glycan array binding signal (z-score),[34],-0.102
same,glycan array binding signal (z-score),[35],-0.194
same,glycan array binding signal (z-score),Neu5Ac(a2-6)GalNAc,-0.192
same,glycan array binding signal (z-score),[36],-0.194
